A selection: hits, their analogues and other compounds. The true share with any hit is near 6.7%.
T cruzi growth-1: blocks T. cruzi growth in NIH3T3 culture; inhibition, % at 8.34 µM; T. cruzi beta-gal in NIH3T3, GalScreen luminescence, 90 h; 5.9% of 77,000 active;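 active means mean inhibition above about 93%, with at least 55% of replicates each passing it, limit read from the data, passing the limit was not always enough; inconclusive means only one of those two conditions holds; inactive means neither condition holds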
Pf Dd2 growth: inhibitors of Plasmodium falciparum Dd2 growth; P. falciparum Dd2 growth, SYBR Green, 72 h; active compounds read low; activity change, % at 10 µM; 2.3% of 94,000 active; AID 1159554; in the data active means activity change below about -80%; inconclusive means no clear call, values can overlap the other calls
C diff growth: C. difficile growth inhibition; Clostridium difficile clinical isolate growth, OD600, 24 h; active compounds read low; growth activity, negative = inhibition, % at 16 µg/mL (by protocol); 0.25% of 86,000 active;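 active means mean growth activity at or below -80% and every replicate also at or below -80%; inconclusive means mean at or below -80% but some replicate above -80%; inactive means mean growth activity above -80%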;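 further: 0% = DMSO wells and -100% = levofloxacin 16 µg/mL wells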
T cruzi growth-2: blocks T. cruzi growth in NIH3T3 host cells. 72% of 5,600 active. T. cruzi beta-gal in NIH3T3, GalScreen luminescence, 90 h. inhibition, % at 8.35 µM. shares compounds with T cruzi growth-1;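 active means mean replicate inhibition above about 95% and at least 55% of replicates individually reaching it, limit read from the data; inconclusive means only one of the two criteria is met; inactive means neither criterion is met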
T cruzi growth-3: Trypanosoma cruzi proliferation inhibition; shares compounds with T cruzi growth-1; T. cruzi beta-gal in NIH3T3, GalScreen luminescence, 90 h; inhibition, % at 2.09 µM; 21% of 5,600 active; AID 651740;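 active means mean inhibition above about 95%, with at least 55% of replicates also reaching it, limit read from the data; inconclusive means meets just one of the two conditions; inactive means meets neither condition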;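 further: plate controls were neutral control median for no effect and positive control median for full effect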
NIH3T3 tox: cytotoxicity in mouse NIH/3T3 fibroblasts. shares compounds with T cruzi growth-1. 14% of 5,600 active. NIH/3T3 viability, CellTiter-Glo ATP luminescence, 90 h. AID 651742. cytotoxicity (signal decrease), % at 8.35 µM;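 active means mean signal decrease across replicates above about 35% based on untreated-well scatter, with enough replicates individually passing, limit read from the data; inconclusive means no rule stated though some were filed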;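 further: 0% = median of neutral control wells and 100% = median of positive control wells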
NIH3T3 tox 2: cytotoxicity in mouse NIH/3T3 fibroblasts | shares compounds with T cruzi growth-1 | NIH/3T3 viability, CellTiter-Glo ATP luminescence, 90 h | inhibition, % at 24.9 µM | 56% of 5,600 active | AID 651744;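 active means mean loss of cell viability signal at or above a set limit, and enough replicates individually reaching it; inconclusive means meets only the mean limit or only the replicate share; inactive means meets neither condition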;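 further: 0% = median of neutral control wells and 100% = median of positive control wells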
An asterisk follows results filed as active; u = inconclusive; x = no result given.

SMILES | T cruzi growth-1 | Pf Dd2 growth | C diff growth | T cruzi growth-2 | T cruzi growth-3 | NIH3T3 tox | NIH3T3 tox 2
CO[C@@H]1CN(C)C(=O)c2cc(NC(C)=O)ccc2OC[C@H](C)N(Cc2nccs2)C[C@@H]1C | -49.3 | 0.0 | -1.1 | x | x | x | x
COc1ccccc1CNC(=O)C[C@H]1C[C@@H]2c3cc(NC(=O)NC4CCCC4)ccc3O[C@@H]2[C@@H](CO)O1 | 109.0* | 0.5 | 3.7 | 28.9 | 22.7 | -1.5 | -1.6
O=C(C[C@H]1CC[C@H]2[C@@H](COC[C@@H](O)CN2Cc2cccc(C(F)(F)F)c2)O1)NCc1ccc(Cl)cc1 | 125.2* | -3.1 | 45.2 | 92.3 | 32.9 | 8.4 | 86.7*
CC(C)C#Cc1ccc2c(c1)O[C@@H](CN(C)C(=O)C1CCCCC1)[C@H](C)CN([C@H](C)CO)S2(=O)=O | 103.8* | -82.6* | 42.6 | 102.9* | 84.8 | u | 105.2*
C[C@H]1CN([C@@H](C)CO)S(=O)(=O)c2ccc(C#Cc3ccccn3)cc2O[C@H]1CN(C)CC1CC1 | 20.4 | -48.5 | 3.6 | x | x | x | x
COc1ccc(S(=O)(=O)N2CCCCN3[C@@H](CO)[C@H](c4ccc(C#CC5CC5)cc4)[C@@H]3C2)cc1 | 109.0* | -2.6 | 40.6 | 101.6* | 66.4 | 45.3* | 104.5*
CO[C@@H]1CN(C)C(=O)c2cc(NC(=O)Nc3ccc(Cl)cc3)ccc2OC[C@H](C)NC[C@H]1C | -48.3 | -7.3 | -0.3 | x | x | x | x
CO[C@@H]1CN(C)C(=O)c2ccc(NS(=O)(=O)c3cccc(Cl)c3)cc2OC[C@@H](C)NC[C@H]1C | 13.7 | -8.8 | x | x | x | x | x
COCC#Cc1ccc2c(c1)O[C@H](CN(C)S(=O)(=O)c1ccc(F)cc1)[C@H](C)CN([C@H](C)CO)S2(=O)=O | 67.9 | -47.7 | -1.6 | x | x | x | x
C[C@H]1CCCCO[C@@H](CN(C)S(=O)(=O)c2ccc(F)cc2)[C@@H](C)CN([C@@H](C)CO)C(=O)c2cc(NS(=O)(=O)c3ccc(Cl)cc3)ccc2O1 | 99.8* | -68.6 | -4.8 | 103.8* | u | -10.2 | -6.0
CCCNC(=O)Nc1ccc2c(c1)C(=O)N(C)C[C@@H](OC)[C@H](C)CN(S(C)(=O)=O)[C@H](C)CO2 | x | 18.4 | 2.1 | x | x | x | x
O=C(Nc1ccccc1F)N1C[C@@H]2[C@H](c3ccccc31)[C@H](CO)N2C(=O)C1CC1 | -15.9 | 1.1 | -0.5 | x | x | x | x
C[C@@H]1CN([C@@H](C)CO)C(=O)c2cc(NC(=O)Nc3cccc4ccccc34)ccc2O[C@@H](C)CCCCO[C@H]1CN(C)C(=O)CCCN(C)C | 55.7 | -4.6 | -0.8 | x | x | x | x
COc1ccc(NC(=O)N2CC3(C2)CN(C(=O)CN2CCOCC2)[C@H](CO)c2[nH]c4cc(OC)ccc4c23)cc1 | x | -49.9 | 0.3 | x | x | x | x
N#C[C@H]1[C@@H](c2ccc(C#CC3CCCC3)cc2)[C@H](CO)N1C(=O)c1cccc(F)c1 | x | -59.5 | 56.5 | x | x | x | x
C[C@@H]1CCCCO[C@H](CN(C)Cc2ccccc2)[C@H](C)CN([C@@H](C)CO)C(=O)c2cc(NC(=O)c3ccccc3)ccc2O1 | 54.5 | -46.6 | -3.2 | x | x | x | x
C[C@@H]1CN([C@@H](C)CO)C(=O)c2cc(NC(=O)CCC(F)(F)F)ccc2O[C@@H](C)CCCCO[C@H]1CN(C)C(=O)C1CCCCC1 | 7.8 | -45.1 | -4.7 | x | x | x | x
CCCNC(=O)C[C@H]1CC[C@@H]2[C@H](COc3ccc(NC(=O)Nc4ccccc4)cc3C(=O)N2C)O1 | 66.9 | -6.4 | 1.3 | x | x | x | x
CCCN(C)C[C@H]1OCCCC[C@H](C)Oc2ccc(NS(=O)(=O)c3c(C)noc3C)cc2C(=O)N([C@H](C)CO)C[C@H]1C | 17.8 | -71.0 | -0.6 | x | x | x | x
C[C@@H]1CN([C@@H](C)CO)S(=O)(=O)c2ccc(-c3ccccc3)cc2O[C@H]1CN(C)C(=O)C1CC1 | u | -12.5 | -3.5 | 78.0 | 29.3 | 38.3* | 58.8*
O=C(c1ccc2c(c1)OCO2)N1CC[C@@H]2[C@H]1c1cc(C#Cc3ccccc3)ccc1N[C@@H]2CO | 93.1* | -10.5 | 1.1 | 106.6* | 31.5 | -25.6 | 16.5
CC(=O)NC[C@@H]1[C@@H](c2ccc(C3=CCCCC3)cc2)[C@H](CO)N1C(=O)NC(C)C | 6.8 | -3.2 | -9.2 | x | x | x | x
N#Cc1ccc(-c2ccc3c(c2)[C@H]2[C@H](CCN2Cc2cncnc2)[C@H](CO)N3)cc1 | 65.5 | -57.4 | -9.9 | x | x | x | x
Cc1noc(C)c1NC(=O)Nc1ccc2c(c1)C(=O)N([C@H](C)CO)C[C@H](C)[C@@H](CN(C)Cc1ccc(Cl)c(Cl)c1)OCCCC[C@H](C)O2 | 36.6 | -26.0 | -2.7 | x | x | x | x
CO[C@H](CN(C)Cc1ccc(-c2ccccn2)cc1)[C@@H](C)CN(C(=O)Nc1ccc(F)cc1)[C@@H](C)CO | 100.5* | -14.0 | x | 102.3* | 34.1 | 16.9 | 11.8
SMILES | T cruzi growth-1 | Pf Dd2 growth | C diff growth | T cruzi growth-2 | T cruzi growth-3 | NIH3T3 tox | NIH3T3 tox 2
Cc1ccccc1S(=O)(=O)N1[C@@H](C#N)[C@H](c2ccc(-c3ccccc3)cc2)[C@@H]1CO | 102.2* | -61.2 | 3.0 | 82.3 | 16.6 | 7.0 | 17.7
COc1ccc(C#Cc2ccc3c(c2)O[C@@H](CN(C)C)[C@@H](C)CN([C@@H](C)CO)S3(=O)=O)cc1 | 51.4 | -53.6 | 4.8 | x | x | x | x
COc1ccc(C[C@H]2CCc3cnnn3COC[C@@H](C(C)C)NC2=O)cc1 | x | x | -4.7 | x | x | x | x
CCCN(C)C[C@H]1Oc2cc(-c3ccccc3F)ccc2S(=O)(=O)N([C@H](C)CO)C[C@H]1C | 57.8 | -48.7 | 4.0 | x | x | x | x
C[C@H]1CCCCO[C@H](CN(C)S(=O)(=O)c2ccccc2)[C@@H](C)CN([C@@H](C)CO)C(=O)c2cc(NC(=O)Cc3ccccc3)ccc2O1 | x | -79.5 | x | x | x | x | x
COc1cccc(-c2ccc([C@@H]3[C@H](CO)N4C(=O)CN(C(=O)C5CCCC5)C[C@@H]34)cc2)c1 | x | -57.5 | 8.3 | x | x | x | x
O=C(c1ccc2c(c1)OCO2)N1CC[C@@H]2[C@@H](CO)Nc3ccc(C#Cc4ccccc4)cc3[C@@H]21 | 96.0 | -62.1 | 2.8 | x | x | x | x
O=C(C[C@H]1CC[C@@H]2[C@H](COC[C@H](O)CN2C(=O)c2ccccn2)O1)N1CCN(c2ccccc2)CC1 | 34.0 | 4.3 | x | x | x | x | x
CN1c2ccc(-c3ccccc3F)cc2[C@@H]2[C@@H](CCN2S(=O)(=O)c2ccccc2F)[C@@H]1CO | 115.9* | 3.3 | -2.5 | 100.1* | 64.3 | u | 40.8*
O=C(C[C@H]1CC[C@H]2[C@@H](COC[C@H](O)CN2Cc2cccc(C(F)(F)F)c2)O1)NCc1ccccc1 | 23.8 | -13.0 | x | x | x | x | x
COc1cccc(-c2ccc3c(c2)O[C@@H](CN(C)C(=O)c2ccccc2F)[C@H](C)CN([C@H](C)CO)S3(=O)=O)c1 | x | -79.3 | 1.3 | x | x | x | x
COc1ccc(NC(=O)N2CCCCN3[C@H](CO)[C@H](c4ccc(-c5ccccc5C)cc4)[C@@H]3C2)cc1 | 66.5 | -19.3 | -4.6 | x | x | x | x

From PubChem
